# Source: PubChem BioAssay (NCATS)
# “And” between values parts separate entries of the source, which are not always exact repeats. Equal entries are not always repeated. A number with no mark means an inactive call. Records with an inconclusive call do not appear. Entries that show only a call come without a potency. The source made the active and inactive calls. Unless noted, calls follow the shape of the dose curve; as a rule, active = well fitted inhibition curve with a large enough effect; inconclusive = small, poorly fitted or top-dose-only effect; inactive = flat fitted curve, though single readings scatter.
# Experiments:
# [1] = biological target: Glucocorticoid receptor (Homo sapiens) (UniProt P04150); assay: GR-EFC Redistribution (AID 451; calls by dose curve); settings: CHO-K1 GR-EFC translocation, beta-gal luminescence, 2 h
# Sequence of Glucocorticoid receptor (Homo sapiens) (P04150 whole entry, looked up, the tested form may be a part): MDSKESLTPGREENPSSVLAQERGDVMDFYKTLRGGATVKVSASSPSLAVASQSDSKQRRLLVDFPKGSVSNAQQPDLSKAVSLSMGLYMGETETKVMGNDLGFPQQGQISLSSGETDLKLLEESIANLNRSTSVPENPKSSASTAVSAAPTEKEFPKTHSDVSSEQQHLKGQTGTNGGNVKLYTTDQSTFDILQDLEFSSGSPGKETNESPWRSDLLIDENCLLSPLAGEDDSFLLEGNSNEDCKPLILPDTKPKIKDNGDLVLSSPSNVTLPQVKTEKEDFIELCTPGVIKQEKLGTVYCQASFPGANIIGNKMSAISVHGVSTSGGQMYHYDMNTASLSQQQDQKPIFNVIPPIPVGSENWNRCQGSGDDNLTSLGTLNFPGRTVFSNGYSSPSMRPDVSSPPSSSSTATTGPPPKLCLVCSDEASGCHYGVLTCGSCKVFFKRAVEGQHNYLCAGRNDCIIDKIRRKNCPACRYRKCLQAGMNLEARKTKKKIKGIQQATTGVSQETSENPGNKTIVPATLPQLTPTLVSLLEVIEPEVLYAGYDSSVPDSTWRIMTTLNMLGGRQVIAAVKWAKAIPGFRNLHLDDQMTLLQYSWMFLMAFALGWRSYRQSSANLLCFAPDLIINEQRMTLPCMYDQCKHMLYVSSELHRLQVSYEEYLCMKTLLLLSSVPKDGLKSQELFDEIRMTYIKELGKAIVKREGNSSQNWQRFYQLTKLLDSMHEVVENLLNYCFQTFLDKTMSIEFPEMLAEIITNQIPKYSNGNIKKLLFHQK
# Procedure, shortened: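 CHO-K1 cells expressing nuclear EA and GR-ED fragments of b-gal; compounds titrated up to 46 uM final, 2 h at 37 C. GR nuclear translocation read as complemented b-gal luminescence after 1 h RT detection.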
# AA1029 = assay: qHTS profiling for inhibitors of Plasmodium falciparum proliferation (AID 504749); also: nearly all actives have a fitted effect of over 60% in size; settings: P. falciparum in erythrocytes, SYBR Green DNA, 72 h; series mostly up to 12.8 µM
# Procedure, shortened: (§1)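 SYBR Green fluorescence (ex 485 nm, em 535 nm) reports parasite DNA after 72 h compound exposure of infected red cells at 0.3% parasitemia, 2.5% hematocrit; signal normalized to 0.29 uM artemisinin and vehicle wells.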
# ATS189 = assay: as above; settings: P. falciparum in erythrocytes, SYBR Green DNA, 72 h; series mostly up to 12.8 µM
# Procedure, shortened: as §1
# ATS95 = assay: as above; settings: P. falciparum in erythrocytes, SYBR Green DNA, 72 h; series mostly up to 12.8 µM
# Procedure, shortened: as §1
# CP237 = assay: as above; settings: P. falciparum in erythrocytes, SYBR Green DNA, 72 h; series mostly up to 12.8 µM
# Procedure, shortened: as §1
# CP252 = assay: as above; settings: P. falciparum in erythrocytes, SYBR Green DNA, 72 h; series mostly up to 12.8 µM
# Procedure, shortened: as §1
# CP260 = assay: as above; settings: P. falciparum in erythrocytes, SYBR Green DNA, 72 h; series mostly up to 12.8 µM
# Procedure, shortened: as §1
# CP265 = assay: as above; settings: P. falciparum in erythrocytes, SYBR Green DNA, 72 h; series mostly up to 12.8 µM
# Procedure, shortened: as §1
# CP269 = assay: as above; settings: P. falciparum in erythrocytes, SYBR Green DNA, 72 h; series mostly up to 12.8 µM
# Procedure, shortened: as §1
# CP286 = assay: as above; settings: P. falciparum in erythrocytes, SYBR Green DNA, 72 h; series mostly up to 12.8 µM
# Procedure, shortened: as §1
# CP305 = assay: as above; settings: P. falciparum in erythrocytes, SYBR Green DNA, 72 h; series mostly up to 12.8 µM
# Procedure, shortened: as §1
# CP315 = assay: as above; settings: P. falciparum in erythrocytes, SYBR Green DNA, 72 h; series mostly up to 12.8 µM
# Procedure, shortened: as §1
# CP329 = assay: as above; settings: P. falciparum in erythrocytes, SYBR Green DNA, 72 h; series mostly up to 12.8 µM
# Procedure, shortened: as §1
# JCK = assay: as above; settings: P. falciparum in erythrocytes, SYBR Green DNA, 72 h; series mostly up to 12.8 µM
# Procedure, shortened: as §1
# N140 = assay: as above; settings: P. falciparum in erythrocytes, SYBR Green DNA, 72 h; series mostly up to 12.8 µM
# Procedure, shortened: as §1
# PAD = assay: as above; settings: P. falciparum in erythrocytes, SYBR Green DNA, 72 h; series mostly up to 12.8 µM
# Procedure, shortened: as §1
# PC15 = assay: as above; settings: P. falciparum in erythrocytes, SYBR Green DNA, 72 h; series mostly up to 12.8 µM
# Procedure, shortened: as §1
# PC49 = assay: as above; settings: P. falciparum in erythrocytes, SYBR Green DNA, 72 h; series mostly up to 12.8 µM
# Procedure, shortened: as §1
# TAB113 = assay: as above; settings: P. falciparum in erythrocytes, SYBR Green DNA, 72 h; series mostly up to 12.8 µM
# Procedure, shortened: as §1
# TAB165 = assay: as above; settings: P. falciparum in erythrocytes, SYBR Green DNA, 72 h; series mostly up to 12.8 µM
# Procedure, shortened: as §1
# Potency is read from the fitted curve at half-maximal effect.
compound,measurement,setting,value
CC=C(/C(=C/C)c1ccc(O)cc1)c1ccc(O)cc1,Potency,[1],> 20.6 µM
same,Potency,AA1029,inactive
same,Potency,ATS189,inactive
same,Potency,ATS95,inactive
same,Potency,CP237,inactive
same,Potency,CP252,inactive
same,Potency,CP260,inactive
same,Potency,CP265,inactive
same,Potency,CP269,inactive
same,Potency,CP286,inactive
same,Potency,CP305,inactive
same,Potency,CP315,inactive
same,Potency,CP329,inactive
same,Potency,JCK,inactive
same,Potency,N140,inactive
same,Potency,PAD,inactive
same,Potency,PC15,inactive
same,Potency,PC49,inactive
same,Potency,TAB113,inactive
same,Potency,TAB165,inactive
C=C(C)[C@H]1CC[C@]2(CO)CC[C@]3(C)[C@@H](CC[C@H]4[C@@]5(C)CC[C@@H](O)C(C)(C)[C@@H]5CC[C@@]43C)[C@H]12,Potency,[1],> 20.6 µM
CC[C@@H]1OC(=O)[C@H](C)[C@H](O[C@@H]2C[C@](C)(OC)[C@H](O)[C@H](C)O2)[C@H](C)[C@H](O[C@@H]2O[C@@H](C)C[C@@H](N(C)C)[C@@H]2O)[C@](C)(O)C[C@H](C)C(=NOCOCCOC)[C@H](C)[C@H](O)[C@]1(C)O,Potency,[1],> 20.6 µM
same,Potency,AA1029,inactive
same,Potency,ATS189,inactive
same,Potency,ATS95,inactive
same,Potency,CP237,inactive
same,Potency,CP265,inactive
same,Potency,CP286,inactive
same,Potency,CP305,inactive
same,Potency,CP329,inactive
same,Potency,JCK,inactive
same,Potency,N140,inactive
same,Potency,PAD,inactive
same,Potency,PC15,inactive
same,Potency,PC49,inactive
same,Potency,TAB113,inactive
same,Potency,TAB165,inactive
COc1cc2c(cc1OC)-c1cc3ccc(OC)c(OC)c3c[n+]1CC2,Potency,[1],> 20.6 µM
COc1cccc(-c2nc(NCCc3c[nH]c4ccc(OC)cc34)c3ccccc3n2)c1,Potency,[1],> 46 µM
C[C@@H](Cc1cccc(C(F)(F)F)c1)NCCOC(=O)c1ccccc1,Potency,[1],> 20.6 µM
CN1CCC[C@@H](CC2c3ccccc3Sc3ccccc32)C1,Potency,[1],> 20.6 µM
same,Potency,ATS189,inactive
same,Potency,CP252,inactive
same,Potency,CP269,inactive
same,Potency,CP315,inactive
same,Potency,CP329,inactive
same,Potency,PAD,inactive
same,Potency,PC49,inactive
same,Potency,TAB113,inactive
Nc1c2ccccc2nc2c(O)cccc12,Potency,[1],> 20.6 µM
NC[C@@H]1O[C@H](O[C@@H]2[C@H](O[C@@H]3O[C@H](CO)[C@@H](COC[C@H]4O[C@@H](CN)[C@@H](O)[C@@H](O)[C@@H]4N)[C@@H]3O)[C@@H](O)[C@@H](N)C[C@H]2N)[C@@H](N)[C@H](O)[C@@H]1O,Potency,[1],> 20.6 µM
CN(C)CCn1nnnc1SCC1=C(C(=O)O)N2C(=O)[C@@H](NC(=O)Cc3csc(N)n3)[C@@H]2SC1,Potency,[1],> 20.6 µM
same,Potency,AA1029,inactive
same,Potency,ATS95,inactive
same,Potency,CP237,inactive
same,Potency,CP252,inactive
same,Potency,CP286,inactive
same,Potency,CP305,inactive
same,Potency,CP315,inactive
same,Potency,CP329,inactive
same,Potency,PC49,inactive
CS(=O)(=O)c1ccc([C@H](O)[C@H](CO)NC(=O)C(Cl)Cl)cc1,Potency,[1],> 20.6 µM
same,Potency,ATS189,inactive
same,Potency,ATS95,inactive
same,Potency,CP260,inactive
same,Potency,CP265,inactive
same,Potency,JCK,inactive
same,Potency,N140,inactive
same,Potency,PAD,inactive
same,Potency,PC15,inactive
same,Potency,PC49,inactive
same,Potency,TAB113,inactive
O=C(O)[C@@H]1[C@@H]2C[C@H]3c4[nH]c5ccccc5c4CCN3C[C@@H]2CC[C@@H]1O,Potency,[1],> 20.6 µM and > 46 µM
same,Potency,CP305,inactive
same,Potency,JCK,inactive
same,Potency,N140,inactive
same,Potency,PC49,inactive
C[C@@H](C(=O)O)c1ccc(C(=O)c2ccccc2)s1,Potency,AA1029,inactive
same,Potency,ATS189,inactive
same,Potency,ATS95,inactive
same,Potency,CP237,inactive
same,Potency,CP252,inactive
same,Potency,CP260,inactive
same,Potency,CP265,inactive
same,Potency,CP269,inactive
same,Potency,CP286,inactive
same,Potency,CP305,inactive
same,Potency,CP315,inactive
same,Potency,CP329,inactive
same,Potency,JCK,inactive
same,Potency,N140,inactive
same,Potency,PAD,inactive
same,Potency,PC15,inactive
same,Potency,PC49,inactive
same,Potency,TAB113,inactive
same,Potency,TAB165,inactive
C[C@@H]1O[C@H](O[C@@H]2[C@H](C)O[C@H](O[C@@H]3[C@H](C)O[C@H](O[C@H]4CC[C@]5(C)[C@@H](CC[C@@H]6[C@H]5C[C@@H](O)[C@]5(C)[C@@H](C7=CC(=O)OC7)CC[C@]65O)C4)C[C@@H]3O)C[C@@H]2O)C[C@H](O)[C@@H]1O,Potency,[1],> 20.6 µM
O=C(Nc1ccccc1)OC[C@H](CN1CCCCC1)OC(=O)Nc1ccccc1,Potency,[1],> 20.6 µM
same,Potency,AA1029,inactive
same,Potency,ATS189,inactive
same,Potency,ATS95,inactive
same,Potency,CP252,inactive
same,Potency,CP260,inactive
same,Potency,CP265,inactive
same,Potency,CP269,inactive
same,Potency,CP286,inactive
same,Potency,CP305,inactive
same,Potency,CP315,inactive
same,Potency,CP329,inactive
same,Potency,JCK,inactive
same,Potency,N140,inactive
same,Potency,PAD,inactive
same,Potency,PC15,inactive
same,Potency,PC49,inactive
same,Potency,TAB113,inactive
same,Potency,TAB165,inactive
Cc1cc2ccc(=O)oc2cc1OC[C@@H](O)C(C)(C)O,Potency,[1],> 46 µM
C[C@@H]1O[C@H](O[C@@H]2\C=C/C=C\C=C/C=C\C[C@H](C)OC(=O)/C=C\[C@H]3O[C@@H]3C[C@H](O)C[C@]3(O)C[C@@H](O)[C@@H](C(=O)O)[C@H](C2)O3)[C@@H](O)[C@H](N)[C@@H]1O (stereo in doubt),Potency,[1],> 20.6 µM
same,Potency,AA1029,inactive
same,Potency,ATS189,inactive
same,Potency,ATS95,inactive
same,Potency,CP237,inactive
same,Potency,CP252,inactive
same,Potency,CP260,inactive
same,Potency,CP265,inactive
same,Potency,CP269,inactive
same,Potency,CP286,inactive
same,Potency,CP305,inactive
same,Potency,CP315,inactive
same,Potency,CP329,inactive
same,Potency,JCK,inactive
same,Potency,N140,inactive
same,Potency,PAD,inactive
same,Potency,PC15,inactive
same,Potency,PC49,inactive
same,Potency,TAB113,inactive
same,Potency,TAB165,inactive
COc1cc(N[C@@H](C)CCCN)c2ncccc2c1,Potency,AA1029,2.51 µM (active)
same,Potency,ATS189,2.24 µM (active)
same,Potency,ATS95,3.16 µM (active)
same,Potency,CP237,2.51 µM (active)
same,Potency,CP252,1.26 µM (active)
same,Potency,CP260,1.41 µM (active)
same,Potency,CP265,2 µM (active)
same,Potency,CP269,1.81 µM (active)
same,Potency,CP286,0.891 µM (active)
same,Potency,CP305,1.81 µM (active)
same,Potency,CP315,5.73 µM (active)
same,Potency,CP329,3.61 µM (active)
same,Potency,JCK,3.98 µM (active)
same,Potency,N140,2.82 µM (active)
same,Potency,PAD,0.891 µM (active)
same,Potency,PC15,1 µM (active)
same,Potency,PC49,2.24 µM (active)
same,Potency,TAB113,1.41 µM (active)
same,Potency,TAB165,0.891 µM (active)
